Screening results deposited in PubChem BioAssay by National Center for Advancing Translational Sciences (NCATS).
LmPK inh – LmPK (Leishmania mexicana) enzyme inhibition; purified LmPK, Kinase-Glo ATP luminescence, 1 h; AID 1721; 290,000 compounds, 0.37% hits; Potency, µM (titrated, usually from 57.5 µM), for inactives: at the highest dose activity change, negative = inhibition, most hits filed as inhibitors; further: potency means the concentration at half of the fitted maximal effect; on the % scale 0 is the no-effect control and ±100 the full control effect
Target sequence (Q27686 whole entry, looked up): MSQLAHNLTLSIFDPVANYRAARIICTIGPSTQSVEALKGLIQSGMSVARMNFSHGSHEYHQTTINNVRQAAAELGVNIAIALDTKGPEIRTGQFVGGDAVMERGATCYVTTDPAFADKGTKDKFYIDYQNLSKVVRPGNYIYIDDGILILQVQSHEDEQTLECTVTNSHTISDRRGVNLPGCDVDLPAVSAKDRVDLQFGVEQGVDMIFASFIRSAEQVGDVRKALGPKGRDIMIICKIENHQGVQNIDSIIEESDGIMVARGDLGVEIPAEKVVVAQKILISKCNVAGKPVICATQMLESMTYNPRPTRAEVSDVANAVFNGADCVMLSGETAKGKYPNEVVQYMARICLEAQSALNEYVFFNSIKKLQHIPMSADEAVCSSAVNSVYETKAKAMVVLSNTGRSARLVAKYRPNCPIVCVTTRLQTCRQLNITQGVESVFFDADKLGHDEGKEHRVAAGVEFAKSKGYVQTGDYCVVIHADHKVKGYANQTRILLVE
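Purified LmPK (0.1 nM) converted ADP (0.1 mM) to ATP with PEP (0.5 mM) in imidazole buffer pH 7.2 with KCl and MgCl2, 1 h at room temperature. ATP was read by Kinase-Glo luminescence; data normalized to uninhibited and no-enzyme controls.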
Shiga toxin inh – blocks Shiga toxin action in Vero cells; Vero cells, Shiga toxin protein synthesis inhibition reporter; inhibition, % at 38.7 µM; 290,000 compounds, 9.2% hits; AID 2315; in the data active means inhibition mostly above about 28%, no sharp cut-off; inactive means mostly below about 43%; further: 0% is about no effect
RE007 growth inh – less growth of the S. pombe RE007 Vpr strain; S. pombe RE007 Vpr strain, BacTiter-Glo ATP luminescence, 24 h; Potency, µM (top dose mostly 92.2 µM), for inactives: at the top dose activity change, negative = less growth, actives largely listed as inhibitors; 360,000 compounds, 0.21% hits; AID 651644; active means well fitted falling curve with a large enough effect; inconclusive means small, poorly fitted or top-dose-only effect; inactive means no such curve, though single readings can be large or run the other way; further: potency means the concentration at half of the fitted maximal effect; on the % scale 0 is the no-effect control and ±100 the full control effect; nearly all actives have a fitted effect of over 50% in size
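Fission yeast RE007 carrying one integrated HIV-1 vpr copy, seeded at OD 0.01 in PMG+AL medium with 23 nL pinned compound. Grown 24 h at 30 degrees; viability read by BacTiter-Glo luminescence after 5 min.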
TbPYK inhibitor – T. brucei pyruvate kinase inhibition. Q57TT1. 410,000 compounds, 0.12% hits. TbPYK enzyme, Kinase-Glo Plus ATP luminescence, 45 min. Potency, µM (titrated, usually from 76.8 µM), without a hit: at the top dose activity, negative = inhibition, hits mostly inhibitors; further: potency means the concentration at half of the fitted maximal effect; on the % scale 0 is the no-effect control and ±100 the full control effect; nearly all actives have a fitted effect of over 50% in size
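Readout: single end-point luminescence (Kinase-Glo Plus, 10 min). Reaction conditions were TbPYK/substrate plus 130 uM ADP, 45 min at RT, pH 7.2 TEA buffer. No-enzyme wells served as controls, and data were normalized before concentration-response fitting.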
CHX counter – counter-screen for Shiga toxin inhibitors: cycloheximide protein synthesis inhibition; cell reporter, cycloheximide protein synthesis inhibition counterscreen; max response, %; 300,000 compounds, 12% hits; in the data active means max response mostly above about 13%, no sharp cut-off; inactive means mostly below about 14%; further: read at 38.3 µM for the half of the compounds with a filed dose; 0% is about no effect
FBPA Giardia inh – Giardia lamblia aldolase inhibition; A8B2U2; purified Giardia FBPA; Potency, µM (series often up to 59.6 µM), without a hit: at the top dose activity, negative = inhibition, most hits filed as inhibitors; 290,000 compounds, 0.71% hits; AID 2451; further: potency means the concentration at half of the fitted maximal effect; on the % scale 0 is the no-effect control and ±100 the full control effect; nearly all actives have a fitted effect of over 55% in size
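Giardia FBPA (40 nM reagent) was preincubated 10 min at RT with compound (up to 57.5 uM final), then substrate plus GAPDH/TPI/NAD/arsenate coupling system with diaphorase/resazurin was added; resorufin fluorescence (525/598 nm) was read after 20 min.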
Numbers without * were called inactive; i = inactive; ? = inconclusive; . = no result shown; + = active, no number; [ ] = dose if it differs, or a comment. This excerpt belongs to a sample that is enriched for hits. Unless noted, the call rests on the fitted dose curve; in most records, active means well fitted curve in the direction sought with a large enough effect; inconclusive means small, poorly fitted or top-dose-only effect, or another doubt; inactive means no such curve, though single readings can be large; an effect the other way counts as inactive or inconclusive.

SMILES | LmPK inh | Shiga toxin inh | RE007 growth inh | TbPYK inhibitor | CHX counter | FBPA Giardia inh
C=CCN1C(=O)C(=O)N(CC(=O)NCC(=O)Nc2ccc(F)c(F)c2F)C1=O | . | . | 22.1% | -9.8% | . | .
O=C(CSc1nnc2ccccn12)NCc1ccc2c(c1)OCO2 | 1.3% | 10.1 | -12.5% | 0.1% | 7.7 | -1.2%
COc1cc(-c2noc(C)c2C#Cc2ccc(N)cc2)cc(OC)c1OC | 5.0% | 12.2 | 7.9% | -13.0% | 14.1* | -3.4%
COc1ccccc1N1CCN(C(=O)Cn2c(=O)nc(-c3ccccc3)c3ccccc32)CC1 | . | . | . | -3.1% | . | .
CCOc1ccccc1NC(=O)Nc1ccsc1C(=O)OC | -2.0% | 36.5* | -5.3% | -3.3% | 22.1* | .
O=C(Cn1cnc2ccccc21)c1ccccc1 | 1.3% | 18.6 | 3.0% | -5.3% | 2.0 | 7.5%
CCOC(=O)c1c(C)c[nH]c1C | -2.4% | -9.5 | 2.4% | -1.4% | 4.2 | -0.7%
COC(=O)C(CC(=O)c1ccc(Br)cc1)n1nc(C)cc1C (configuration not stated) | -7.1% | -7.0 | 28.2µM* | ? | -2.8 | 1.5%
CN(C)c1ccc(N=Nc2cccc(F)c2)cc1 | -8.1% | 96.2* | 5.4% | 4.1% | 41.2* | -1.5%
COc1ccc(OC)c(-n2c(-c3ccc(C)cc3)n[nH]c2=S)c1 | 2.51µM* | -5.3 | -1.0% | ? | -0.4 | 2.3%
COc1ccccc1N(O)C1CC(=O)N(c2ccc(F)cc2)C1=O (configuration not stated) | 1.4% | 61.4* | -6.3% | -17.9% | 32.0* | -14.2%
C#C[C@]1(O)CC[C@H]2[C@@H]3CCC4=CCCC[C@@H]4[C@H]3C(=C)C[C@@]21CC | . | . | . | 6.9% | . | .
Cc1ccc(C2C(C(=O)c3cc4ccccc4o3)=C(O)C(=O)N2CCN2CCOCC2)o1 (configuration not stated) | 3.4% | 53.6* | -21.3% | -6.7% | 24.3* | 0.0%
COc1ccc(CCCC(=O)Nc2ccccc2F)cc1 | -6.2% | 108.6* | 3.1% | 2.7% | 21.1* | -0.6%
COc1ccc(NC(=O)c2cccc(N3CCCS3(=O)=O)c2)c(OC)c1 | . | . | . | -1.6% | . | .
FC(F)(F)c1ccccc1NC1=NCCCS1 | -1.1% | -23.1 | 6.1% | -6.7% | -1.8 | 2.8%
CC(CNC(=O)c1ccc2c(c1)nc1n2CCCCC1)c1ccccc1 (configuration not stated) | . | . | . | -1.3% | . | .
CCOc1ccc(/C=C/c2nc(C#N)c(Nc3ccc(OCC)cc3)o2)cc1 | . | . | . | 4.2% | . | .
O=C(Nc1cccc(Cl)c1)c1cnn2cccnc12 | -2.8% | + | 14.1% | 5.0% | 38.4* | 6.2%
COc1ccc(CNc2nc3ccccc3n2C)c(OC)c1 | 17.8µM* | 81.9* | -16.4% | -16.6% | 39.8* | -4.6%
O=C(NCC1(N2CCCCC2)CCCCC1)c1cccc(S(=O)(=O)Nc2ccc(F)cc2)c1 | . | . | -15.8% | -24.0% | . | .
CN(/N=C/c1ccc2c(c1)OCO2)c1ccccc1 | -9.2% | 127.1* | -13.2% | -18.4% | 95.1* | -9.8%
COc1ccccc1C(=O)Nc1nc2ccc(S(C)(=O)=O)cc2s1 | 0.6% | + | -4.6% | -4.5% | 17.2* | 4.6%
COc1ccc(-c2nc3c(c(SC)n2)Cc2c(CO)cnc(C)c2O3)cc1 | . | . | . | 3.2% | . | .
COc1ccc(CCNC(=O)c2ccc3c(c2)CCN3S(=O)(=O)c2ccc(Cl)cc2)cc1 | . | . | . | -1.8% | . | .
SMILES | LmPK inh | Shiga toxin inh | RE007 growth inh | TbPYK inhibitor | CHX counter | FBPA Giardia inh
COCCCNC(=O)C1CCN(c2ncnc3c2nc2n3CCCCC2)CC1 | . | . | . | -6.9% | . | .
COc1cccc(-c2cc(C(=O)Nc3ccc4c(c3)OCCO4)c3ccccc3n2)c1 | 0.7% | 21.4 | . | . | 22.1* | ?
COCCCNCCCOc1ccc(C)cc1Br | -3.0% | -3.0 | -4.4% | 27.8% | -4.1 | ?
Cc1ccc(/C=N/Nc2ccc(C(=O)O)cc2)o1 | -26.1% | 75.7* | 0.4% | -7.0% | 30.0* | 13.9%
CCOC(=O)Cc1cc(-c2ccc(OC)cc2)nc2ccc3ccccc3c12 | 3.4% | -2.1 | -2.4% | 9.8% | -2.2 | -9.9%
Cc1cc(C(=O)CSc2nnc(-c3ccccc3F)o2)c(C)n1Cc1cccs1 | -0.4% | 32.0 | -4.2% | 2.3% | 18.7* | 0.0%
Cc1nnc2sc(-c3ccc(N(C)C)cc3)nn2c1=O | -10.7% | 53.7* | -11.9% | -5.0% | 27.7* | 0.0%
COc1ccc(/C=C/C(=O)Nc2ccc(OC)cc2[N+](=O)[O-])cc1 | 3.8% | -2.2 | -19.6% | -2.6% | -1.2 | 2.0%
Cc1ccc(S(=O)(=O)N2CCCCC2)cc1NC(=O)c1ccc2ccccc2n1 | -2.0% | 47.4* | 0.0% | -0.6% | 45.6* | -19.5%
Fc1ccccc1CCNCc1cccc2ccccc12 | -1.5% | 26.3 | -0.4% | -0.7% | 17.8* | -7.1%
CC(C)(C)c1csc(NC(=O)CCc2ccccc2)n1 | -2.3% | . | ? | 4.8% | 24.6* | 5.7%
CCCCCCOC(=O)C1(O)CC2OC1(C)n1c3ccccc3c3c4c(c5c6ccccc6n2c5c31)C(=O)NC4 (configuration not stated) | . | i | . | . | 11.3 | 0.7%[2.35 µM]
CCCCCOc1ccc(CN2CCOCC2)cc1Cl | 0.7% | 102.2* | ? | 1.9% | 41.2* | -8.2%
FC(F)(F)C(F)(F)c1nc2nc(Cl)c(Cl)nc2[nH]1 | . | . | 4.5% | -11.0% | . | .
COc1ccc(C2Nc3ccccc3-n3c(-c4ccccc4)c4c(=O)n(C)c(=O)n(C)c4c32)cc1 (configuration not stated) | . | . | . | -1.5% | . | .
O=C(Nc1ncn[nH]1)c1ccccc1Br | 0.6% | -9.0 | -10.1% | 2.6% | -2.7 | 0.7%
COC(=O)c1cc(-c2ccc(Br)cc2)n[nH]1 | 0.3% | 41.1* | -27.1% | 3.3% | 29.0* | 1.7%
COC(=O)c1cccnc1 | . | 20.8 | . | -2.5% | -5.1 | 5.0%
COc1cc2c(C(=O)N3CCN(c4ccc(F)cc4)CC3)cn(CC(C)C)c(=O)c2cc1OC | . | . | . | 3.0% | . | .
Cc1c(Cl)cccc1NC(=O)c1cc(-c2cccs2)on1 | . | . | . | -1.4% | . | .
Cc1nc2cccnc2n1C1CCN(S(=O)(=O)c2ccc(C(C)C)cc2)CC1 | . | . | . | 1.7% | . | .
CC(=O)NC1=NN(C(C)=O)C(C)(c2ccco2)S1 (configuration not stated) | -1.3% | 58.9* | 2.9% | 1.1% | 43.3* | 1.4%
